Hits are enriched below; roughly 21% of the tested compounds scored in any of these assays.
IL1B secr inh = qHTS for Inhibitors of Inflammasome Signaling: IL-1-beta AlphaLISA Primary Screen | THP-1 LPS/ATP IL-1B secretion, AlphaLISA, 16 h; active compounds read low | actives 4.7% (n = 360,000) | activity change, % at 57.5 µM | AID 743279, 2014; in the data active = activity change below about -50%; inconclusive = mostly about -30% to -49%
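THP-1 cells pretreated 1 hr with compounds (up to 57.5 uM final), then stimulated with LPS (250 ng/mL final) plus ATP (1.25 mM final); secreted IL-1B measured by AlphaLISA after 16 hr, decreased signal indicating inhibition.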
Gal4-VP16 FLuc = VP16 counterscreen qHTS for inhibitors of ROR gamma transcriptional activity. Drosophila S2 Gal4-VP16 UAS-luciferase, luminescence, 20 h. Potency, µM (top dose mostly 53.6 µM), hits mostly inhibitors. actives 3.5% (n = 310,000). AID 2546, 2010;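 note: Gal4-VP16 expression switched on by copper sulfate through the metallothionein promoter; nearly all actives have a fitted effect of over 50% in size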
TDP1 cell noCPT = qHTS for Inhibitors of human tyrosyl-DNA phosphodiesterase 1 (TDP1): qHTS in cells in absence of CPT. DT40 Tdp1-/- hTDP1 cells, no CPT, ATP luminescence, 48 h. Potency, µM (top dose mostly 46.2 µM), actives largely listed as inhibitors. actives 15% (n = 420,000); note: nearly all actives have a fitted effect of over 55% in size
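Seeded 400 DT40-hTDP1 cells/well (vehicle DMSO, no 20 nM CPT); pinned compounds; ≥48 hr at 37 °C; CellTiter-Glo luminescence as viability measure.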
ELG1 repair inh = qHTS screen for small molecules that inhibit ELG1-dependent DNA repair in human embryonic kidney (HEK293T) cells expressing luciferase-tagged ELG1. AID 504467, 2011. HEK293T ELG1-luciferase reporter, luminescence, 16 h; DNA damage induced by 5-fluorouridine. actives 2.3% (n = 330,000). Potency, µM (top dose mostly 46.1 µM), actives largely listed as inhibitors; note: nearly all actives have a fitted effect of over 55% in size
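Quantitative HTS, concentration-response format. 2,000 cells/well co-treated with 5-fluorouridine and compound, 16 hr in 5% CO2 at 37 °C; ONE-Glo luminescence read after 30 min.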
RORgamma inh = qHTS for inhibitors of ROR gamma transcriptional activity. Potency, µM (titrated, usually from 53.6 µM), hits mostly inhibitors. actives 5.4% (n = 310,000). Drosophila S2 Gal4-RORgamma UAS-luciferase reporter, 20 h. Nuclear receptor ROR-gamma (Mus musculus), P51450; note: nearly all actives have a fitted effect of over 60% in size
Target sequence (P51450 whole entry, looked up, the tested form may be a part): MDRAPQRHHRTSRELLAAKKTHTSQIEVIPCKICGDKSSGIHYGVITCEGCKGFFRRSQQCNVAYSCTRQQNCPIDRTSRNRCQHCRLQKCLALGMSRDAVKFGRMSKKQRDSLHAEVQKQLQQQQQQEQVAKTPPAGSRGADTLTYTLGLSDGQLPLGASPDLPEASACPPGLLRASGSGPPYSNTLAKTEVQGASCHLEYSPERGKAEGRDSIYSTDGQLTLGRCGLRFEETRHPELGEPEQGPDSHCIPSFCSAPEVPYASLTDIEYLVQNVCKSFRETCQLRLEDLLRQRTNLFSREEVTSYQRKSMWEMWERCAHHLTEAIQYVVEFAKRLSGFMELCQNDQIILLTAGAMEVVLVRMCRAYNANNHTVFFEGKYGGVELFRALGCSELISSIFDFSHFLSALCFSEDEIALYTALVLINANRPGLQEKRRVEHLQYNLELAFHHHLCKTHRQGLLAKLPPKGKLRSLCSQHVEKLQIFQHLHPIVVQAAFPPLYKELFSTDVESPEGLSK
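Drosophila S2 cells stably expressing Gal4-DBD/mouse RORγ fusion under metallothionein promoter plus UAS-luciferase; compound 1 h, then 700 uM CuSO4 induction for 20 h at ambient temperature; inhibition read as reduced luminescence.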
DT40 TDP1 CPT = qHTS for Inhibitors of human tyrosyl-DNA phosphodiesterase 1 (TDP1): qHTS in cells in presence of CPT; Potency, µM (titrated, usually from 46.2 µM), most hits filed as inhibitors; actives 12% (n = 420,000); chicken DT40 Tdp1-/-;hTDP1 cells + 20 nM CPT, ATP luminescence, 48 h; AID 686979, 2013; note: nearly all actives have a fitted effect of over 55% in size
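Chicken DT40 Tdp1-/- cells stably complemented with human TDP1 were seeded at 400 cells/well in medium containing 20 nM camptothecin, exposed to pin-transferred compounds, and grown at 37 °C for at least 48 hr. Viability was read as ATP luminescence.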
Hits are given with their value; 0 = inactive; ? = inconclusive; - = not tested or not shown; [ ] = another dose, or the depositor's remark. Unless noted, calls come from the whole dose curve; as a rule, active = well fitted curve in the direction sought with a large enough effect; inconclusive = small, poorly fitted or top-dose-only effect, or another doubt; inactive = no such curve, though single readings can be large; an effect the other way counts as inactive or inconclusive.

SMILES	IL1B secr inh	Gal4-VP16 FLuc	TDP1 cell noCPT	ELG1 repair inh	RORgamma inh	DT40 TDP1 CPT
CCOc1ccccc1N1CCN(Cc2ccco2)CC1	0	0	0	0	0	0
CC(C)(C)C(=O)OCC(=O)[C@H]1CC[C@H]2[C@@H]3CCC4=CC(=O)CC[C@]4(C)[C@H]3CC[C@]12C	-	-	0	-	-	0
CC(OC(=O)CNC(=O)c1ccc(Cl)c(Cl)c1)C(=O)N1CCOCC1 (configuration not stated)	0	-	0	0	-	0
CC(=O)NC12CC3CC(C1)CC(C(=O)N1CCN(S(=O)(=O)c4cccc(C(F)(F)F)c4)CC1)(C3)C2	0	-	?	0	-	7.31µM
Cc1ccc(NC2=C(Cl)C(=O)c3ccccc3C2=O)cc1	0	?	13µM	?	?	8.2µM
CC(=O)C(C(c1ccccc1)N1CCOCC1)N1CCOCC1 (configuration not stated)	0	-	18µM	-	-	?
Cc1ccc(-c2cnc(C(O)c3ccc(Cl)c(F)c3)[nH]2)cc1 (configuration not stated)	0	-	?	-	-	?
CCc1ccc(NC(=O)CS(=O)CC(=O)Nc2ccc(N3CCOCC3)cc2)cc1 (configuration not stated)	0	0	?	0	0	0
O=C(Nc1nnc(-c2ccc(F)cc2)o1)c1ccco1	0	5µM	?	0	?	?
O=C(Nc1nnc(-c2ccco2)o1)c1ccc2ccccc2c1	0	1.1µM	21µM	?	1.4µM	?
O=C(CSc1ccc(-c2nc3ccccc3[nH]2)cn1)Nc1ccc(S(=O)(=O)N2CCCC2)cc1	0	0	13µM	0	0	?
CCOC(=O)C(NC(=O)NCc1ccc(OC)cc1)(OCC)C(F)(F)F (configuration not stated)	0	0	0	0	0	0
O=C1/C(=C/c2ccncc2)SC(=S)N1C1CCS(=O)(=O)C1 (configuration not stated)	-92	?	8.2µM	?	11µM	5.8µM
O=C(N/N=C/C(Br)=C/c1ccccc1)c1cccnc1	-94.8	0	2.06µM	0	?	2.59µM
COc1cc(CC(=O)N2CCN(S(=O)(=O)c3ccc(C(C)C)cc3)CC2)cc(OC)c1OC	0	-	21µM	-	-	21µM
Cc1ccccc1Cn1c(=N)n(CC(O)c2ccco2)c2ccccc21 (configuration not stated)	-77.1	0	14.6µM	0	0	18.4µM
CC[C@H](C)Cc1cn([C@@H](CCCCN)C(=O)NCCCCCCCCCCC(=O)N2CCNCC2)nn1	0	-	0	0	-	0
COc1cc(CNC(C)C)ccc1OCC(=O)Nc1cccc2ccccc12	0	0	18.4µM	0	0	25.9µM
CCCc1ncc(CN2CCCC(C(=O)Nc3ccc(-c4cccc(OC)c4)cc3)C2)cn1 (configuration not stated)	0	0	?	?	0	23µM
COc1cccc(-n2c(CCn3nc(C)c([N+](=O)[O-])c3C)n[nH]c2=S)c1	0	0	0	0	?	0
Cc1cccc(C)c1C(O)c1ncc(-c2ccccc2C(F)(F)F)[nH]1 (configuration not stated)	0	-	?	-	-	0
CC(C)c1ccc(/C=c2\sc3nc(-c4ccncc4)nn3c2=O)cc1	0	0	11.6µM	?	0	?
COc1ccccc1-c1cccc(-c2nc(C(=O)Nc3nccs3)cc3c2[C@H](CCO)N(C(C)=O)C3)c1	?	-	5.8µM	-	-	6.5µM
CCN(C(=O)c1ccc2c(c1)N(Cc1cccc(Cl)c1)C(=O)c1ccccc1S2=O)c1ccccc1 (configuration not stated)	-	-	16.4µM	-	-	?
COC(=O)[C@@]12CCCCN1[C@H](c1ccc(-c3ccc(C(C)=O)cc3)c(OC)c1)[C@@H]1C(=O)N(C)C(=O)[C@@H]12	0	-	14.6µM	0	-	16.4µM
SMILES	IL1B secr inh	Gal4-VP16 FLuc	TDP1 cell noCPT	ELG1 repair inh	RORgamma inh	DT40 TDP1 CPT
COCC(C)NCc1cc2ccc(OC)cc2nc1N1CCN(c2ccc(F)cc2)CC1 (configuration not stated)	-	-	13µM	-	-	0[9.04 µM]
CC(=O)c1c(Cl)nc2cccc3c2c1-c1ccccc1C3=O	?	0	?	0	0	0
O=C(Cc1cccc2ccccc12)N/N=C/c1ccc(Sc2nc3ccccc3s2)o1	0	0	?	0	0	16µM
O=c1c(-c2ccc(F)cc2)nc2cnc(Oc3ccccc3)nc2n1Cc1cccs1	-	0	0	-	0	?
CC(=O)Nc1ccc(S(=O)(=O)NCCC(=O)Nc2cc(C)ccn2)cc1	0	-	0	0	-	0
O=C(COc1cccc2ccccc12)N1CCN(c2ccccc2)CC1	0	0	?	8.2µM	?	?
CC(=O)Nc1ccc(-c2ccnc3c2CC(C(=O)Nc2cccc(OC(F)(F)F)c2)O3)cc1 (configuration not stated)	0	-	18µM	-	-	21µM
CN(CCc1ccccc1)c1cc2c(c3c1ccn3C)C1CCC2C1 (configuration not stated)	0	-	?	-	-	16µM
CCOC(=O)C1CCN(C(=O)c2ccc(OCC(=O)Nc3cccc(C(F)(F)F)c3)c(OC)c2)CC1	?	-	9.2µM	0	-	13µM
CCC(=O)Oc1ccc2c(c1)CCC1C2CC[C@]2(C)C(OC(=O)CC)CCC12 (some centres not stated)	-	0	-	-	0	-
Cc1ccc(NS(=O)(=O)c2c(C)[nH]c(=O)[nH]c2=O)c(C)c1	0	0	0	0	0	0
O=C(c1ccncc1)N1CCC2(CC1)CCN(c1ccccc1)CC2	-	0	?	-	0	0
CC(C)N(C(=O)[C@H]1C[C@H](CC(=O)NCCN2CCOCC2)C(=O)N2CCc3c([nH]c4ccc(Cl)cc34)[C@]12C)C(C)C	?	-	?	0	-	?
O=C(NC1CCCC1)C(c1ccccc1)n1c(-c2cccc3ccccc23)nc2ccccc21 (configuration not stated)	0	-	?	-	-	?
CC[C@H](C)[C@H](NC(=O)[C@H](Cc1ccc(O)cc1)NC(=O)[C@H](Cc1cnc[nH]1)NC(=O)[C@H](CCCNC(=N)N)NC(=O)[C@H](CC(C)C)NC(=O)[C@H](C)NC(=O)[C@H](CO)NC(=O)[C@H](Cc1ccc(O)cc1)NC(=O)[C@H](Cc1ccc(O)cc1)NC(=O)[C@H](CCCNC(=N)N)NC(=O)[C@H](C)NC(=O)[C@H](CC(C)C)NC(=O)[C@H](CC(=O)O)NC(=O)[C@H](CCC(=O)O)NC(=O)[C@H](C)NC(=O)[C@@H]1CCCN1C(=O)[C@H](C)NC(=O)[C@H](CC(=O)O)NC(=O)[C@H](CCC(=O)O)NC(=O)CNC(=O)[C@@H]1CCCN1C(=O)[C@H](CC(N)=O)NC(=O)[C@H](CC(=O)O)NC(=O)[C@@H]1CCCN1C(=O)[C@H](CCCCN)NC(=O)[C@@H](N)CO)C(=O)N[C@@H](CC(N)=O)C(=O)N[C@@H](CC(C)C)C(=O)N[C@H](C(=O)N[C@H](C(=O)N[C@@H](CCCNC(=N)N)C(=O)N[C@@H](CCC(N)=O)C(=O)N[C@@H](CCCNC(=N)N)C(=O)N[C@@H](Cc1ccc(O)cc1)C(N)=O)[C@@H](C)O)[C@@H](C)CC	-	0	-	-	0	-
COc1ccc(NS(=O)(=O)c2ccc(C(=O)N(C)Cc3ccc(C)o3)cc2)cc1	0	-	14.6µM	0	-	13µM

Screening data from PubChem BioAssay.
